# Source: article PMC12864922, “TDP-43 directly inhibits mRNA accumulation in neurites through modulation of mRNA stability”
# In all, about 9,900 sequences were measured (“r (bound/input frequency ratio)”: median about 0.7, highest 2% from about 6.5 on). Only a selection was taken, and the highest values are over-represented in it overall.
# B1: ENSMUSG00000034801.232|Sos2|152:160 (ssRNA)
# RNA: GGGAGUUCUACAGUCCGACGAUCGCUUCGAUAUCCGCAUGCUAUAACUGUCUUUAAUCUCGUGUUAACUGAAAUUUUUGAAAAGUUUUUCCAGAUUAGUAAUAUUUAAACAGAAAAUACUUUAAAAAGCUUUAUUAAAUUUUUUAAUCAGGAUAAAGCUUUGCCAUUUGGAUACUAUCAUUCAAAGUGAUCAAGCAUACAUACUUAUGCUGAUAGUGCAGUAGCAGCCAUUGUAAAGUAGCCAAAAGCCACGUUGUUUAUCUACUGGUCUGUGGCCUUUUACUGUGCUUUGUAUCAGAGUUCUCUCUUGCGGUCGCACUAGUGUGGAAUUCUCGGGUGUCAAGG
# B2: ENSMUSG00000031028.95|Tub (ssRNA)
# RNA: GGGAGUUCUACAGUCCGACGAUCGCUUCGAUAUCCGCAUGCUAGGUGGUCAGCAGAAAGCACUCCCACUUCAAAAGGGCCCAUUAGGCCCAAAGGGGGUUAGGAGUGGUAGGGAUAGGUGCGUGGCAGGUCCCUGCUAGGAUUGCAGGGGCCUGGCCAUGUGUAUUAGCUGGAGGCUUAGAAUGCUAGCUCAUUUGUUGCUACAGAUUUGCCCAGUGCUUGCACACGUAAGAACCCAGCUCUCAAGGCCAAAUAUCUGAGUGGAUGGGGAUGAUAGGAGUCAUCCAGUAGACUCCCUACAUCACUCUUGCGGUCGCACUAGUGUGGAAUUCUCGGGUGUCAAGG
# B3: ENSMUSG00000029028.207|Lrrc47 (ssRNA)
# RNA: GGGAGUUCUACAGUCCGACGAUCGCUUCGAUAUCCGCAUGCUAGUCCUAAGGACCCAGCAGCUGCACAGAGGACUUGGUGGCCCCGUGCCUUGCCAUCUGGCUGAGAAGAGAACCAGACCCUCAGCCUUCCCCCUCGACACCUUCUCGUUGGUGACCUCUGACCUUAAAGGACCAUUUCUACCUUCUGUAAAAGAACACCUGUUUGGGGUUGCGUGCGGCUUUCAUCCUAAGGCCGUGCGAGAGCCGUUAGCUGUCAGAACUAGUGAAGCUCCAGGCUCCUCGUGGCAGACCCUGGACAACGCCUCUUGCGGUCGCACUAGUGUGGAAUUCUCGGGUGUCAAGG
# B4: ENSMUSG00000022095.264|Fam160b2 (ssRNA)
# RNA: GGGAGUUCUACAGUCCGACGAUCGCUUCGAUAUCCGCAUGCUAUGUGUGUGUGUGUGUGUGUGUGAGAGAGAGAGAGAGAGAGCGAGCUAUGAAUGAAUGUGAGUGUGUGUGUGUGUGUGUGUGAGAGAGAGAGAGAGAGAGAGAGAGCUGUGAGUACACAUGGGUGCUGGUGUGGGACAGGAGCAGAUCUUGGUGGAGUGGGUCUACACUUGAGAUUUGUACUCGUUUGAGAGGCUGGGCAAUACUCAAUGCACUUUGGCAUUUGCAUGGUGUCUUCACAACAGCACAGCAAUAAACAUUGUCUCUUGCGGUCGCACUAGUGUGGAAUUCUCGGGUGUCAAGG
# B5: ENSMUSG00000022095.262|Fam160b2 (ssRNA)
# RNA: GGGAGUUCUACAGUCCGACGAUCGCUUCGAUAUCCGCAUGCUAUGAAUGUGAGUGUGUGUGUGUGUGUGUGUGUGUGAGAGAGAGAGAGAGAGAGCGAGCUAUGAAUGAAUGUGAGUGUGUGUGUGUGUGUGUGUGAGAGAGAGAGAGAGAGAGAGAGAGCUGUGAGUACACAUGGGUGCUGGUGUGGGACAGGAGCAGAUCUUGGUGGAGUGGGUCUACACUUGAGAUUUGUACUCGUUUGAGAGGCUGGGCAAUACUCAAUGCACUUUGGCAUUUGCAUGGUGUCUUCACAACAGCACAGCCUCUUGCGGUCGCACUAGUGUGGAAUUCUCGGGUGUCAAGG
# B6: ENSMUSG00000022095.266|Fam160b2 (ssRNA)
# RNA: GGGAGUUCUACAGUCCGACGAUCGCUUCGAUAUCCGCAUGCUAUGUGUGUGUGAGAGAGAGAGAGAGAGAGCGAGCUAUGAAUGAAUGUGAGUGUGUGUGUGUGUGUGUGUGAGAGAGAGAGAGAGAGAGAGAGAGCUGUGAGUACACAUGGGUGCUGGUGUGGGACAGGAGCAGAUCUUGGUGGAGUGGGUCUACACUUGAGAUUUGUACUCGUUUGAGAGGCUGGGCAAUACUCAAUGCACUUUGGCAUUUGCAUGGUGUCUUCACAACAGCACAGCAAUAAACAUUGUGAUUGUGUGGACCUCUUGCGGUCGCACUAGUGUGGAAUUCUCGGGUGUCAAGG
# B7: ENSMUSG00000022095.267|Fam160b2 (ssRNA)
# RNA: GGGAGUUCUACAGUCCGACGAUCGCUUCGAUAUCCGCAUGCUAUGUGAGAGAGAGAGAGAGAGAGCGAGCUAUGAAUGAAUGUGAGUGUGUGUGUGUGUGUGUGUGAGAGAGAGAGAGAGAGAGAGAGAGCUGUGAGUACACAUGGGUGCUGGUGUGGGACAGGAGCAGAUCUUGGUGGAGUGGGUCUACACUUGAGAUUUGUACUCGUUUGAGAGGCUGGGCAAUACUCAAUGCACUUUGGCAUUUGCAUGGUGUCUUCACAACAGCACAGCAAUAAACAUUGUGAUUGUGUGGACAUGCUGCUCUUGCGGUCGCACUAGUGUGGAAUUCUCGGGUGUCAAGG
# B8: ENSMUSG00000022095.258|Fam160b2 (ssRNA)
# RNA: GGGAGUUCUACAGUCCGACGAUCGCUUCGAUAUCCGCAUGCUAGUGAGAGAGAGAGCGAGCUAUGAAUGAAUGUGAGUGUGUGUGUGUGUGUGUGUGUGUGAGAGAGAGAGAGAGAGAGCGAGCUAUGAAUGAAUGUGAGUGUGUGUGUGUGUGUGUGUGAGAGAGAGAGAGAGAGAGAGAGAGCUGUGAGUACACAUGGGUGCUGGUGUGGGACAGGAGCAGAUCUUGGUGGAGUGGGUCUACACUUGAGAUUUGUACUCGUUUGAGAGGCUGGGCAAUACUCAAUGCACUUUGGCAUUUGCCUCUUGCGGUCGCACUAGUGUGGAAUUCUCGGGUGUCAAGG
# B9: ENSMUSG00000022095.265|Fam160b2 (ssRNA)
# RNA: GGGAGUUCUACAGUCCGACGAUCGCUUCGAUAUCCGCAUGCUAUGUGUGUGUGUGUGUGAGAGAGAGAGAGAGAGAGCGAGCUAUGAAUGAAUGUGAGUGUGUGUGUGUGUGUGUGUGAGAGAGAGAGAGAGAGAGAGAGAGCUGUGAGUACACAUGGGUGCUGGUGUGGGACAGGAGCAGAUCUUGGUGGAGUGGGUCUACACUUGAGAUUUGUACUCGUUUGAGAGGCUGGGCAAUACUCAAUGCACUUUGGCAUUUGCAUGGUGUCUUCACAACAGCACAGCAAUAAACAUUGUGAUUGUCUCUUGCGGUCGCACUAGUGUGGAAUUCUCGGGUGUCAAGG
# B10: ENSMUSG00000022095.265|Fam160b2|1:16;55:75;122:126 (ssRNA)
# RNA: GGGAGUUCUACAGUCCGACGAUCGCUUCGAUAUCCGCAUGCUAACACACACACACACACAGAGAGAGAGAGAGAGAGCGAGCUAUGAAUGAAUGUGACACACACACACACACACACACAGAGAGAGAGAGAGAGAGAGAGAGCUGUGAGUACACAUGGGUGCUGCACACGGACAGGAGCAGAUCUUGGUGGAGUGGGUCUACACUUGAGAUUUGUACUCGUUUGAGAGGCUGGGCAAUACUCAAUGCACUUUGGCAUUUGCAUGGUGUCUUCACAACAGCACAGCAAUAAACAUUGUGAUUGUCUCUUGCGGUCGCACUAGUGUGGAAUUCUCGGGUGUCAAGG
# B11: ENSMUSG00000022095.260|Fam160b2 (ssRNA)
# RNA: GGGAGUUCUACAGUCCGACGAUCGCUUCGAUAUCCGCAUGCUAGCGAGCUAUGAAUGAAUGUGAGUGUGUGUGUGUGUGUGUGUGUGUGAGAGAGAGAGAGAGAGAGCGAGCUAUGAAUGAAUGUGAGUGUGUGUGUGUGUGUGUGUGAGAGAGAGAGAGAGAGAGAGAGAGCUGUGAGUACACAUGGGUGCUGGUGUGGGACAGGAGCAGAUCUUGGUGGAGUGGGUCUACACUUGAGAUUUGUACUCGUUUGAGAGGCUGGGCAAUACUCAAUGCACUUUGGCAUUUGCAUGGUGUCUUCACUCUUGCGGUCGCACUAGUGUGGAAUUCUCGGGUGUCAAGG
# B12: ENSMUSG00000022095.259|Fam160b2 (ssRNA)
# RNA: GGGAGUUCUACAGUCCGACGAUCGCUUCGAUAUCCGCAUGCUAGAGAGAGCGAGCUAUGAAUGAAUGUGAGUGUGUGUGUGUGUGUGUGUGUGUGAGAGAGAGAGAGAGAGAGCGAGCUAUGAAUGAAUGUGAGUGUGUGUGUGUGUGUGUGUGAGAGAGAGAGAGAGAGAGAGAGAGCUGUGAGUACACAUGGGUGCUGGUGUGGGACAGGAGCAGAUCUUGGUGGAGUGGGUCUACACUUGAGAUUUGUACUCGUUUGAGAGGCUGGGCAAUACUCAAUGCACUUUGGCAUUUGCAUGGUGCUCUUGCGGUCGCACUAGUGUGGAAUUCUCGGGUGUCAAGG
# B13: ENSMUSG00000032194.73|Kank2|146:150 (ssRNA)
# RNA: GGGAGUUCUACAGUCCGACGAUCGCUUCGAUAUCCGCAUGCUAUUUGAAUGUCACUGGAAUGUUACAGUGUCUAUUGUCUCCUCAUCUUUACAGCAGGUCUCCACAAAGCCUGCUCACCACCCUUUGUCACCUCAUUUCAUUGUCUAGUGUACAAUAGGGUCUUGUCCACUGCCCUCCACCUCCAGACACACACUUCAGGGCCUGGGGUGUCUCUUGUGAUUGCUUUACAGAAUAAGAUUGCCGUACCUUAGCCGCCUGCCUCCAGUCAGAAAGCAGUGUUUUCAUUUGCCUUUUUCCUUUCUCUCUUGCGGUCGCACUAGUGUGGAAUUCUCGGGUGUCAAGG
# Biological target: TDP-43 (Homo sapiens, UniProt Q13148 1-414)
# Sequence (Q13148 whole entry): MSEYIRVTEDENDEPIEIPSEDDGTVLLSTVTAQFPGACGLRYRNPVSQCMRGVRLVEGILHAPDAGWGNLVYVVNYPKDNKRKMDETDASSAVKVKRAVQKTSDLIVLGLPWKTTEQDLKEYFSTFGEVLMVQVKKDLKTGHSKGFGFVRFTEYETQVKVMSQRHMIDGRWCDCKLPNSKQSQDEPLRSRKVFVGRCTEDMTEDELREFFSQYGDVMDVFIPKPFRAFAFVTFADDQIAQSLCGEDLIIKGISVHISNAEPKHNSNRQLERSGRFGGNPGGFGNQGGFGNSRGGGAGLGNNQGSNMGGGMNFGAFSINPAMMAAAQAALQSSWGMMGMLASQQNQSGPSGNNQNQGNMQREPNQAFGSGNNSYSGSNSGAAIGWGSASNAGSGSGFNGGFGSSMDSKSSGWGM
# Assay: RNA Bind-n-Seq with designed 260-mer pool; 25 mM Tris-HCl, 150 mM KCl, 3 mM MgCl2, BSA (printed 500 mg/mL), 20 units/mL SUPERase IN; pH not stated; 500 nM RNA pool, 1 h, 4 C; TDP-43 5, 50, 500 nM; high values mean tight binding
# Conditions: protein: recombinant; tags: SBP (GST cleaved off with PreScission; pGEX-GST-SBP)
# Procedure, shortened: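 An in vitro-transcribed pool of 260-nt 3′ UTR oligos (500 nM) was incubated for 1 h at 4 °C with recombinant SBP-tagged TDP-43 at 5, 50 or 500 nM held on streptavidin beads. The buffer contained 25 mM Tris-HCl, 150 mM KCl, 3 mM MgCl2, BSA and SUPERase IN. Biotin-eluted bound RNA was sequenced, and binding, R, is each oligo's normalized read abundance in the bound sample over that in input.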
row,Binder,binding signal
1,B1,0.0144 R (bound/input frequency ratio)
2,B2,1.54 R (bound/input frequency ratio)
3,B3,0.453 R (bound/input frequency ratio)
4,B4,5.78 R (bound/input frequency ratio)
5,B5,9.41 R (bound/input frequency ratio)
6,B6,7.33 R (bound/input frequency ratio)
7,B7,5.01 R (bound/input frequency ratio)
8,B8,4.34 R (bound/input frequency ratio)
9,B9,4.76 R (bound/input frequency ratio)
10,B10,5.93 R (bound/input frequency ratio)
11,B11,7.36 R (bound/input frequency ratio)
12,B12,5.88 R (bound/input frequency ratio)
13,B13,1.55 R (bound/input frequency ratio)
